Reference: PubChem BioAssay AID1159580 (chemical genetic matrix, 2015)
Values joined by “and” are separate entries in the source; they are usually repeats but may differ in a detail not shown here. Equal values may be shown once. The campaign covered roughly 5,500 compounds. About 2,000 (36%) were called active. About 18% were inconclusive and are not listed. Rule as the data show it: active = normalized growth mostly below about 0.91 (no sharp cut-off); inconclusive = no clear call, values can overlap the other calls; inactive = mostly above about 0.92. Some of the results follow.

Assay: chemical genetic growth profiling, strain panel (AID 1159580);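 also: tested at 20 µM; growth read once vehicle control cultures reached saturation at 30 °C; 1 = growth at the plate median or of vehicle wells; lower values mean less growth of the strain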
Conditions: S. cerevisiae deletion strains, growth OD

Measured: normalized growth

CCN(CC)CCOC(=O)C(c1ccccc1)c1ccccc1
inactive: locus YAL013W, strain DEP1, active compounds read low 0.982 | locus YAL021C, strain ccr4, active compounds read low 0.964 | locus YAL026C, strain drs2, active compounds read low 0.975 | locus YAL030W, strain snc1, active compounds read low 0.948 | locus YBL061C, strain skt5, active compounds read low 0.965 | locus YBR009C, strain hhf1, active compounds read low 0.99 | locus YBR021W, strain FUR4, active compounds read low 0.989 | locus YBR023C, strain chs3, active compounds read low 0.957 | locus YBR171W, strain sec66, active compounds read low 0.971 | locus YBR229C, strain ROT2, active compounds read low 1 | locus YBR231C, strain swc5, active compounds read low 0.967 | locus YBR279W, strain paf1, active compounds read low 0.971 | locus YCL011C, strain gbp2, active compounds read low 0.948 | locus YCL016C, strain dcc1, active compounds read low 0.987 | locus YCL029C, strain bik1, active compounds read low 0.979 | locus YCL069W, strain vba3, active compounds read low 0.976 | locus YCR088W, strain abp1, active compounds read low 0.968 | locus YDL005C, strain med2, active compounds read low 0.958 | locus YDL035C, strain GPR1, active compounds read low 0.988 | locus YDL040C, strain nat1, active compounds read low 0.972 | locus YDL074C, strain BRE1, active compounds read low 1.01 | locus YDL101C, strain DUN1, active compounds read low 0.995 | locus YDL134C, strain PPH21, active compounds read low 0.997 | locus YDL185W, strain tfp1, active compounds read low 0.96 | locus YDL192W, strain arf1, active compounds read low 0.989 | locus YDR001C, strain nth1, active compounds read low 0.964 | locus YDR069C, strain doa4, active compounds read low 0.936 | locus YDR101C, strain arx1, active compounds read low 1.01 | locus YDR137W, strain rgp1, active compounds read low 0.994 | locus YDR159W, strain sac3, active compounds read low 0.947 | locus YDR162C, strain NBP2, active compounds read low 0.961 | locus YDR195W, strain ref2 0.889 | locus YDR297W, strain sur2, active compounds read low 0.974 | locus YDR318W, strain mcm21, active compounds read low 0.986 | locus YDR334W, strain swr1, active compounds read low 0.943 | locus YDR335W, strain msn5, active compounds read low 0.976 | locus YDR388W, active compounds read low 1 | locus YDR392W, strain spt3, active compounds read low 1.01 | locus YDR502C, strain sam2, active compounds read low 1 | locus YEL003W, strain gim4, active compounds read low 0.972 | locus YEL037C, strain rad23, active compounds read low 0.973 | locus YEL061C, strain CIN8 (second series), active compounds read low 0.957 | locus YEL061C, strain CIN8, active compounds read low 0.987 | locus YER015W, strain faa2, active compounds read low 0.984 | locus YER016W, strain bim1, active compounds read low 0.976 | locus YER110C, active compounds read low 0.968 | locus YER111C, strain swi4, active compounds read low 0.957 | locus YER155C, strain BEM2 (second series), active compounds read low 0.951 | locus YER155C, strain BEM2, active compounds read low 1.01 | locus YER167W, strain BCK2, active compounds read low 0.993 | locus YFR010W, strain ubp6, active compounds read low 0.959 | locus YGL078C, strain dbp3, active compounds read low 0.987 | locus YGL086W, strain mad1, active compounds read low 0.995 | locus YGL167C, strain pmr1, active compounds read low 0.962 | locus YGL173C, strain kem1, active compounds read low 0.98 | locus YGL227W, strain vid30, active compounds read low 0.961 | locus YGL240W, strain doc1, active compounds read low 0.963 | locus YGL248W, strain PDE1, active compounds read low 1.01 | locus YGL253W, strain hxk2, active compounds read low 0.97 | locus YGR135W, strain pre9, active compounds read low 0.955 | locus YGR229C, strain SMI1, active compounds read low 0.979 | locus YGR252W, strain gcn5, active compounds read low 0.994 | locus YHR013C, strain ard1, active compounds read low 0.964 | locus YHR027C, strain rpn1, active compounds read low 0.971 | locus YHR030C, strain SLT2, active compounds read low 0.981 and 0.995 | locus YHR079C, strain IRE1 (second series), active compounds read low 0.99 | locus YHR079C, strain IRE1, active compounds read low 0.986 | locus YHR094C, strain hxt1, active compounds read low 0.993 | locus YHR129C, strain ARP1, active compounds read low 0.99 | locus YHR142W, strain chs7, active compounds read low 0.967 | locus YHR200W, strain rpn10, active compounds read low 0.975 | locus YIL066C, strain RNR3, active compounds read low 1 | locus YIL073C, strain SPO22, active compounds read low 0.935 | locus YIL125W, strain kgd1, active compounds read low 1 | locus YIR030C, strain dcg1, active compounds read low 0.987 | locus YJL092W, strain hpr5, active compounds read low 0.964 | locus YJL095W, strain BCK1 (second series), active compounds read low 0.973 | locus YJL095W, strain BCK1, active compounds read low 1.02 and 0.981 | locus YJL115W, strain asf1, active compounds read low 0.949 | locus YJL129C, strain trk1, active compounds read low 0.972 | locus YJL134W, strain LCB3, active compounds read low 0.989 | locus YJL154C, strain vps35, active compounds read low 0.959 | locus YJL164C, strain tpk1, active compounds read low 0.993 | locus YJL166W, strain qcr8, active compounds read low 0.958 | locus YJL168C, strain set2, active compounds read low 1 | locus YJL187C, strain SWE1 (second series), active compounds read low 1.01 | locus YJR043C, strain POL32, active compounds read low 0.998 | locus YJR066W, strain TOR1, active compounds read low 0.963 | locus YKL009W, strain mrt4, active compounds read low 0.959
